A number with no mark means an inactive call.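 How the source made its calls: active means combined score above 50, rising as EC50 falls below 10 µM and growth at top dose drops; inactive means the rest.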 Peptide text beside a SMILES is read from it. * marks the point of attachment. Cbz = O=C(OCc1ccccc1)*

This experiment deals with YE3959. Description: yeast strain panel proliferation effects – secondary panel, OD600, 26S proteasome disassembly project, profiling panel (AID 2125). Conditions: S. cerevisiae strain panel, growth OD600, 6-8 h, at 100 µM, hits give low values.

For `CC(=O)N1C(=O)C(=C2C=C(C)OC(C)=C2)c2ccccc21`, the percent response (growth) was 60.8%.
`CC(C)C[C@@H](C=O)NC(=O)[C@H](CC(C)C)NC(=O)[C@H](CC(C)C)NC(=O)OCc1ccccc1` (Cbz-Leu-Leu-Leu-aldehyde): the percent response (growth) was 52.8%.
